# The list is not random: actives were taken first. Their share in the collection is about 1.8%.
# MRP1 act: MRP-1 activation; H69AR cells + doxorubicin, viability rescue, CellTiter-Glo; viability increase, % at 10 µM; hit rate 0.61% among 140,000;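 active = viability gain under doxorubicin at or above a set limit, the compound median plus 3 SD, cut at about 4.7% in these data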;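 also: MRP-1 overexpressing cells given doxorubicin 25 µM after compound pretreatment; 18-22 h compound pretreatment then 72 h with doxorubicin before readout; 0% = doxorubicin-only wells and 100% = vehicle-treated cells without doxorubicin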
# S1P2 ag: agonists of human S1P2 receptor | O95136 | S1P2-expressing cell line, agonist reporter read-out | activation, % at 4.5 µM | hit rate 0.46% among 97,000 | AID 729; in the data active = activation above about 16%;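 also: 0% = vehicle low control and 100% = maximal reference agonist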
# Target sequence (O95136 whole entry, looked up): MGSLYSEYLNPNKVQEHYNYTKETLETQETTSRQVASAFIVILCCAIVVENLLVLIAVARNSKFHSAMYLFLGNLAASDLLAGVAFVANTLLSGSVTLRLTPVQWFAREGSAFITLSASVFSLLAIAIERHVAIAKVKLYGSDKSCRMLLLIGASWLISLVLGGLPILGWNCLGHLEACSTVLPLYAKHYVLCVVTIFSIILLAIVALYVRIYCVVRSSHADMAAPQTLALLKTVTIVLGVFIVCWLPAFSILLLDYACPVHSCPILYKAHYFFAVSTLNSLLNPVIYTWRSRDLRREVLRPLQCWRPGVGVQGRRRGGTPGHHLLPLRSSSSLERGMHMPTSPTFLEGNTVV
# MRP reversal: compounds reversing MRP-mediated drug resistance; H69AR cells + 2 uM doxorubicin, CellTiter-Glo, 72 h; differential viability (reversal), % at 10 µM; hit rate 0.04% among 85,000;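 active = viability drop by adding the cancer drug above about 55%, with treated viability meeting a 40% cutoff, limit read from the data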;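 also: viability without doxorubicin minus viability with 2 µM doxorubicin for each compound; larger differential means the compound sensitizes cells more to doxorubicin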
# GALR2 antag: GALR2 (human) receptor antagonism | O43603 | GALR2-expressing cells, antagonist mode | inhibition, % at 4 µM | hit rate 0.39% among 140,000 | AID 828;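 also: cells stimulated with galanin 1-16 at roughly its EC80; 0% = agonist challenge control and 100% = basal control without agonist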
# GALR2 ag: agonists of human galanin receptor 2 (GALR2); O43603; GALR2-expressing cells, agonist activation read-out; activation, % (test concentration not listed); hit rate 0.48% among 140,000; AID 803; in the data active = activation above about 5%, passing the limit was not always enough;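 also: 0% = vehicle buffer wells and 100% = reference agonist at full effect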
# S1P2 blocker: blocks the human S1P2 receptor | AID 736 | inhibition, % at 5 µM | cell-based S1P2 antagonist assay, inhibition at 5 uM | O95136 | hit rate 0.21% among 97,000; in the data active = inhibition above about 45%;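 also: CRE beta-lactamase reporter cells expressing human S1P2 stimulated with S1P; 0% = agonist at EC80 alone and 100% = agonist plus reference antagonist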
# GALR2 blk conf: GALR2 (human) antagonism confirmed; shares compounds with GALR2 antag; GALR2-expressing cells, antagonist mode, inhibition; inhibition, % at 4 µM; hit rate 60% among 480; AID 866;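 also: cells stimulated with galanin at about its EC80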
# BLA inh counter: beta-lactamase inhibition, GALR2 counterscreen | shares compounds with GALR2 antag | CHO NFAT-BLA reporter, beta-lactamase FRET, thapsigargin-stimulated | inhibition, % at 4.2 µM | hit rate 36% among 480 | AID 867;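 active = inhibition above the mean inhibition across tested compounds plus 3 SD, cut at about 27% in these data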;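 also: 0% = 500 nM thapsigargin stimulated wells and 100% = unstimulated BSA only wells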
# Numbers without * were called inactive; x = not tested or not shown. Rule as the data show it, unless noted: active = inhibition above about 27%; inactive = the rest.
SMILES,MRP1 act,S1P2 ag,MRP reversal,GALR2 antag,GALR2 ag,S1P2 blocker,GALR2 blk conf,BLA inh counter
O=C1NC(=S)S/C1=C/c1ccc(N2CCOCC2)o1,-4,x,x,6,0,x,x,x
Cc1cc(Nc2cccc(Cl)c2)nc(NCc2ccccc2)n1,-5,x,x,31*,0,x,51*,25
O=C(CN1CCc2ccccc21)NCc1ccc2c(c1)OCO2,-1,x,x,9,-1,x,x,x
O=C1C=CC(O)(c2cc(=O)c3c(O)cc(O)cc3o2)C=C1,-4,x,x,90*,-2,x,83*,39*
CN1CCc2c(sc3c2C(=O)NC(c2ccco2)N3)C1 (stereo not drawn),-2,1,-6,-11,2,2,x,x
CCC1=Nc2cc(C(=O)NCCCOC)ccc2Sc2ccccc21,-4,-1,-26,5,-2,-2,x,x
CCOC(=O)NC1(NC2CCCCC2)Oc2ccccc2O1,-6,-15,-15,-5,-1,11,x,x
N#CC(C#N)=C1C=CC=CN1/C(=C\c1ccco1)C(=O)c1ccc(Br)cc1,-6,x,x,65*,0,x,68*,68*
CCSc1nc2sc3c(c2c(=O)[nH]1)CCc1ccccc1-3,-1,x,x,21,-1,x,x,x
CCOC(=O)c1ccc(N2C(=O)CC(N3CCC(O)(c4ccc(Br)cc4)CC3)C2=O)cc1 (stereo not drawn),0,-8,-1,30*,5,46*,40*,3
Cc1cc(/C([O-])=C(/C(=S)Nc2ccccc2)[n+]2ccccc2)c(C)n1-c1ccccc1,0,-5,x,1,-2,-5,x,x
COc1cccc(N2CCN(c3ncnc4c3[nH]c3ccc(F)cc34)CC2C)c1 (stereo not drawn),-3,-4,-3,51*,-2,105*,72*,58*
Cc1ccc(Cn2c(CN(C)Cc3ccccc3)nc3c2c(=O)n(C)c(=O)n3C)cc1,-1,-1,-8,-12,1,-4,x,x
Cc1[nH]c2ccccc2c1-c1nc2ccccc2[nH]1,-4,x,-6,42*,-2,x,49*,11
Cc1ccc(NC(=O)/C=C/c2ccco2)nc1,-3,x,x,34*,0,x,23,48*
CCOc1ccc(S(=O)(=O)NCc2ccncc2)cc1,-1,-5,0,34*,-4,64*,53*,8
CC(C)(C)c1ccc(C(=O)NCCC(=O)N2CCN(c3ncccn3)CC2)cc1,-1,-3,20,-10,-1,-8,x,x
COc1ccc(-c2noc(CCC(=O)Nc3ccc4c(c3)OCCO4)n2)cc1,-1,-5,1,28*,-5,-1,7,10
CC1=C(C)CC(C(=O)NNC(=O)c2ccccc2)C(C(=O)O)C1 (stereo not drawn),0,-6,x,10,-2,8,x,x
Cn1c(CCNC(=O)c2ccccc2)nc2cc(NC(=O)c3ccco3)ccc21,-2,-8,7,5,-2,16,x,x
CC(=O)Nc1nc2n(n1)C(c1ccc(F)cc1)C=C(c1ccccc1)N2 (stereo not drawn),-5,-9,-16,31*,-2,56*,28*,45*
Cc1ccc(S(=O)(=O)N2CCCCC2C(=O)N2CCN(C)CC2)cc1 (stereo not drawn),-2,-3,1,-9,-3,2,x,x
O=C(COc1ccc(N2CC(C(=O)O)CC2=O)cc1)Nc1cccc(C(F)(F)F)c1 (stereo not drawn),-1,-4,21,7,-1,1,x,x
N#CC1=C(N)Nc2nc3ccccc3n2C1c1ccc(Cl)cc1 (stereo not drawn),1,x,x,32*,-1,x,27*,46*
Cn1c(NC(=O)c2ccc(F)c(F)c2)cc(=O)n(C)c1=O,-1,x,-26,28*,-1,x,16,11
CC(C)(C)n1nc2c(c1NC(=O)c1cccs1)CS(=O)C2 (stereo not drawn),-2,-7,0,8,-5,3,x,x
COc1ccc(-c2nnc(SCc3nc4ccccc4s3)n2C(C)C)cc1,-4,-3,x,29*,-3,-6,2,5
Cn1c(-c2c(N)n(CCCc3ccccc3)c3nc4ccccc4nc23)nc2ccccc21,-3,-13,-22,38*,0,75*,51*,55*
CCOC(=O)/C=c1\s/c(=C\c2ccc(C(F)(F)F)cc2)c(=O)n1CC(=O)NCc1ccco1,-6,x,x,-5,0,x,x,x
